Source: PubChem BioAssay (Sanford-Burnham Center for Chemical Genomics)
CD11b adhes enh: CD11b/CD18-fibrinogen binding enhancement; AID 1499; K562 CD11b/CD18 adhesion to fibrinogen, ATPlite luminescence; P05107+P11215; hit rate 0.07% among 93,000; activation, % at 10 µM;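 active means 10 µM primary screen giving 50% or more activity, confirmed by 40% or more on retest at that dose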
CYP2C19 inh: human CYP2C19 inhibition; P33261; CYP2C19 Supersomes, luciferin-H EGE luminescence, 30 min; inhibition, % at 5 µM; hit rate 21% among 96,000;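 active means CYP2C19 inhibition above a set limit at 5 µM in the primary screen, cut at about 50% in these data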;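 further: plate controls were negative control wells for no effect and 2.5 mM tranylcypromine positive control for full effect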
Mac1 fbg inh: inhibitors of human CD11b/CD18 binding to fibrinogen | P05107+P11215 | inhibition, % at 10 µM | K562 CD11b/CD18 adhesion to fibrinogen, ATPlite luminescence; Mn2+ added to activate the integrin | hit rate 0.54% among 93,000;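 active means primary inhibition of 50% or more at 10 µM, then 40% or more on retest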
CYP2C19 activ: cytochrome P450 2C19 (human) activation; P33261; recombinant CYP2C19, luciferin-H EGE luminescence; hits give high values; 0 = fully inhibited enzyme, 1 = untreated enzyme; activation factor at 5 µM; 96,000 tested, under 10 active;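 active means activation factor of at least 2 at 5 µM in the primary screen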;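 further: 0 = wells with 2.5 mM tranylcypromine and 1 = vehicle-only wells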
CYP2C9 act: CYP2C9 (human) activation. AID 1024. activation factor at 5 µM. recombinant CYP2C9, luciferin-H conversion, luminescence; hits give high values; factor 1 = untreated enzyme, 0 = blocked. hit rate 1.4% among 96,000. P11712;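 active means activation factor of 2 or more for CYP2C9 at a 5 µM dose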;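 further: 0 = sulfaphenazole-blocked wells and 1 = vehicle-only wells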
Target sequence (P11712 whole entry, looked up): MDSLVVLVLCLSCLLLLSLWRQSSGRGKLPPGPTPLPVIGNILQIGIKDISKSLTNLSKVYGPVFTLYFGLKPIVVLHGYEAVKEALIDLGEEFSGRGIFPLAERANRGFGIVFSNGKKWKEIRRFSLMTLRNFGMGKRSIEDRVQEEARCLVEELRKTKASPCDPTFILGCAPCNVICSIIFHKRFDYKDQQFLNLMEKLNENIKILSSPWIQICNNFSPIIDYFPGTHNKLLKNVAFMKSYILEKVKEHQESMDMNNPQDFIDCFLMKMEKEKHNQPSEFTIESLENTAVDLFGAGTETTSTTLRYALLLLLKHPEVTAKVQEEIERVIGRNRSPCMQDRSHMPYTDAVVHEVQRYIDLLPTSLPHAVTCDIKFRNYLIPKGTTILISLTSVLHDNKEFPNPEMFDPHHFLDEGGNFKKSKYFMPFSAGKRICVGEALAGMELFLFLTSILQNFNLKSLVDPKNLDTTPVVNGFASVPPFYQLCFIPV
CYP2C9 inhib: blocks human cytochrome P450 2C9. P11712. CYP2C9 Supersomes, luciferin-H conversion, luminescence. inhibition, % at 5 µM. hit rate 20% among 96,000. AID 777;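 active means blocking of liver enzyme CYP2C9 beyond about 50% at 5 µM, limit read from the data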
Starred values were filed as active, the others as inactive; / = not tested or not shown. In the library only some 28% were active in any assay of this set; here they are far more common.

SMILES	CD11b adhes enh	CYP2C19 inh	Mac1 fbg inh	CYP2C19 activ	CYP2C9 act	CYP2C9 inhib
COc1ccc(-c2noc(CCC(=O)NCCN3CCN(c4ccccc4F)CC3)n2)cc1	-3	45	18	0.6	0.3	69*
CC(=O)Nc1ccc(SCC(=O)c2cc(C)n(Cc3cccs3)c2C)cc1	-2	14	9	0.9	0.4	63*
CCn1cnc2sc(C(=O)N(Cc3ccc(N(C)C)cc3)Cc3ccco3)c(C)c2c1=O	1	88*	5	0.1	0	98*
CC(C)c1cc(CN2CCN(CCC#N)CC2)cc(C(C)C)c1O	/	-12	/	1.1	1.2	-21
CC(C)c1ccc(CN2CC(C(=O)O)CC2=O)cc1 (configuration not stated)	1	6	1	0.9	0.8	22
Cc1ccccc1C(=O)Nc1nc(=S)ss1	-11	0	100*	1	0.2	81*
Cc1ccccc1NC(=O)C1CCCN1/C=C/C(=O)C(F)(F)F (configuration not stated)	-2	/	-3	/	/	/
COc1cccc(/C=N/NC(=O)c2csc(-n3nc(C)cc3C(F)(F)F)n2)c1	-5	26	-27	0.7	0.9	12
CCCn1c(SCC(=O)Nc2nnc(-c3ccccc3)s2)nnc1-c1ccccn1	-2	73*	21	0.3	0.3	71*
CCCCNS(=O)(=O)c1ccc(OC)c(Cl)c1Cl	-3	52*	-1	0.5	1.6	-59
CCC(C)C(NC(C)=O)C(=O)NC(=O)NC(c1ccccc1)c1ccccc1 (configuration not stated)	-2	78*	-2	0.2	0.2	80*
CN1CCN(C(=O)CSc2nc(-c3cccs3)ccc2C#N)CC1	5	12	-2	0.9	0.6	37
O=C(Oc1cc(-c2ccccc2)no1)c1cccc(C(F)(F)F)c1	1	-12	-14	1.1	0.9	6
CCOC(=O)c1c(C)nc(C)c(C(=O)OCC)c1-c1ccc(Br)cc1	-1	/	-11	/	/	/
CS(=O)(=O)N(CCc1ccccc1)CC(=O)NCC1CCCO1 (configuration not stated)	0	56*	3	0.4	1	2
CCOc1ccc(CCNC(=O)C2CCN(c3nnc(-n4cccc4)s3)CC2)cc1	-2	-9	-1	1.1	0.8	18
COc1ccc(Cl)cc1NC(=O)CSc1nc(N2CCCCC2)nc(N2CCCCC2)n1	3	20	-10	0.8	0.2	84*
O=C1C2C(C(=O)N1c1ccncc1)C1C=CC2C12CC2 (configuration not stated)	-2	92*	-5	0.1	0.3	75*
CCOC(=O)c1c(C)[nH]c(C(=O)OCC(=O)Nc2cc(C)c(Cl)cc2OC)c1C	32	6	-9	0.9	0.9	12
COC(=O)c1cc(C(=O)OCC(=O)Nc2ccccc2OC(F)F)cc([N+](=O)[O-])c1	-2	/	4	/	/	/
Cc1ccc(C(=O)N/N=C2/NC(=O)CC(C(=O)Nc3ccccc3)S2)cc1 (configuration not stated)	-1	/	22	/	/	/
CNC(=O)CN(C)S(=O)(=O)c1ccc(F)cc1	-1	7	-11	0.9	0.8	21
Cc1cc(C)c(S(=O)(=O)Nc2nnc(C)s2)c(C)c1	3	-2	-5	1	0.1	86*
Cc1ccc(-c2noc(CCC(=O)N3CCCC3)n2)cc1	3	52*	10	0.5	0.5	52*
N#Cc1cn(Cc2ccccc2)c2ccccc12	11	91*	-31	0.1	0.2	84*
SMILES	CD11b adhes enh	CYP2C19 inh	Mac1 fbg inh	CYP2C19 activ	CYP2C9 act	CYP2C9 inhib
O=C(O)C1CCCCC1C(=O)NCCCCc1ccccc1 (configuration not stated)	3	4	9	1	0.6	44
COc1ccc(C(=O)N=C2CCC(C#N)=C3c4cc(OC)c(OC)cc4CCN23)cc1	-3	/	-12	/	/	/
CC(=O)c1ccc(N2CCN(C(=S)Nc3ccccc3F)CC2)cc1	10	/	0	/	/	/
Cc1cccc(NC(=S)NNC(=O)c2nn(C)cc2Cl)c1	/	61*	/	0.4	0.8	18
Cc1ccc(C)n1-c1ccc(N2CCOCC2)c(Br)c1	6	14	-14	0.9	0.9	6
COc1ccccc1NC(=O)CSc1nnc(Cc2ccccc2)o1	1	11	-2	0.9	0.9	14
CCOC(=O)/C=c1\s/c(=C\c2c(OCC)ccc3ccccc23)c(=O)n1CC(=O)NCC1CCCO1 (configuration not stated)	59	93*	-7	0.1	0.3	70*
COc1ccccc1NC(=O)C1=C(C)NC(SCC(=O)c2ccccc2)=C(C#N)C1c1ccco1 (configuration not stated)	84	55*	-12	0.5	0.2	78*
O=C(COC(=O)c1cnccn1)c1ccc(Br)cc1	-6	12	0	0.9	1	2
CN(C(=O)c1ccco1)c1nnc(C23CC4CC(CC(C4)C2)C3)s1	0	9	9	0.9	0.8	18
Cc1cccc(C2Nc3ccccc3C(=O)N2c2ccccc2)n1 (configuration not stated)	3	71*	-10	0.3	0.3	70*
CCn1c(CCNC(=O)c2cccs2)nnc1SCC(=O)NC1CCCCC1	4	0	-21	1	1	-1
CCOC(=O)N1CCN(S(=O)(=O)c2ccc3c(c2)SCC(=O)N3)CC1	-1	3	1	1	1.1	-8
Cc1cccc(N2CCN(C(=O)Cc3cn(C)c4ccccc34)CC2)c1C	2	30	-16	0.7	1.3	-30
CCCCC(CCC(=O)Nc1ccccc1C(=O)OCC)C(=O)O (configuration not stated)	4	-11	-5	1.1	0.4	59*
CC(C)NC(=S)N/N=C/c1cccs1	-4	82*	3	0.2	0.6	37
Cc1ccc(S(=O)(=O)Cn2nnnc2C(C(C)C)N2CCSCC2)cc1 (configuration not stated)	1	24	4	0.8	0.3	69*
N#Cc1cc(-c2ccccc2)nnc1Oc1ccccc1Cl	-6	-20	-8	1.2	1.1	-7
Cc1ccc(N2CCN(S(=O)(=O)N(C)C)CC2)c(C)c1	4	86*	1	0.1	0.4	64*
COc1ccc(Br)cc1CNC(=O)Nc1cccs1	-4	76*	4	0.2	0.3	67*
COC(=O)C1=C(C)N(Cc2ccc(C)cc2)C(=O)C1	/	41	/	0.6	0.8	17
Cc1noc(C)c1S(=O)(=O)Nc1ccc(C(=O)N2CCCCC2)cc1	-1	23	11	0.8	0.5	52*
COc1ccccc1/C=C/C(=O)NC(=S)N(C)C1CCCCC1	/	14	/	0.9	2.6*	-164
CC1=C(C(=O)Nc2ccccc2)C(c2ccc3c(c2)OCO3)C2=C(CCCC2=O)N1 (configuration not stated)	-6	66*	-5	0.3	0.5	53*
CC(=O)N1c2ccccc2NC(=O)C1(C)C	-1	1	25	1	1.1	-7
